Drawing on PubChem BioAssay (NCI), this text covers growth for 27 compounds.

Molecules are shown by their SMILES. About 83,000 compounds went through this panel and 20% of them were active in at least one assay; those are over-represented in the sample as a whole.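 In brief: 96-well plates, 48 h treatment, single concentration, percent growth endpoint.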 A number with no mark means an inactive call. Activity calls are given as the source filed them. How the source made its calls: active means growth percent below 10; inactive means the rest.

Assay in all cases: NCI-60 one-dose screen, 48 h (100 = growth as untreated, 0 = no growth, -100 = all killed)
Holding throughout (conditions): 10 µM unless noted

Experiment [1] has as its system NCI-H23 lung.
Experiment [2] concerns NCI-H226 lung.
For experiment [3], the system named is NCI-H322M lung.
Experiment [4] concerns HOP-62 NSCLC.
For experiment [5], the system named is NCI-H460 lung.
For experiment [6], the system named is HOP-92 NSCLC.
Experiment [7] concerns NCI-H522 lung.
Experiment [8] concerns A549/ATCC NSCLC.
Experiment [9] concerns 786-0 renal.
In experiment [10] the test system is COLO 205 colon.

For `COc1cc2c(c(O)c1Br)C(=O)c1c(O)cc(C[C@H](C)O)cc1[C@H]2[C@H]1c2cc(C[C@H](C)O)cc(O)c2C(=O)c2c1cc(OC)c(Br)c2O`, the growth in experiment [1] was 6.19% (active); in experiment [2] it was 14.3%; in [3], 17.2%; in experiment [4] it was 16.5%; in experiment [5] it was 0.308% (active); in experiment [6] it was -21.3% (active). Besides, the growth in experiment [7] was 2.22% (active); in experiment [8], 11.1%; in experiment [9], 10.4%; in [10], -35.3% (active).
On to `COc1cc(NCCCCCNC(C)(C)C)c2ncccc2c1`, for which the growth in experiment [1] was 93.1%; in [2], 86.5%; in experiment [3], 93.3%; in experiment [4], 92.7%; in experiment [5], 111%; in experiment [6], 79.4%. In addition, the growth in [7] is 67.8%; in experiment [8] it was 88.1%; in experiment [9], 95.6%; in [10] it was 110%.
As to `COc1ccc(C(C)=O)c(OC)c1`, the growth in experiment [1] is 105%; in experiment [2], 95.1%; in experiment [3] it was 124%; in experiment [4] it was 103%; in experiment [5] it was 115%; in experiment [6] it was 75.5%. In addition, the growth in [7] was 89.9%; in [8] it was 105%; in experiment [9], 103%; in experiment [10], 113%.
As to `COc1cc(/C=N/NC(=O)c2cnn3c2NC(c2ccccc2)C3)ccc1Oc1ccccc1` (stereo not given), the growth in experiment [1] was 43.8%; in [2] it was 54.1%; in experiment [3], 30.8%; in [4], 22.3%; in experiment [5], 7.15% (active); in experiment [6], 26.1%. For the same compound, the growth in experiment [7] is 13.8%; in experiment [8] it was 25.5%; in [9], 25.5%; in experiment [10] it was 24.9%.
`COc1ccc(C(=O)NNc2nc(Cl)nc(N3CCN(C(c4ccccc4)c4ccccc4)CC3)n2)cc1`: the growth in [1] is 3.63% (active); in experiment [2] it was 90.1%; in experiment [3], 57.6%; in [4], 86.5%; in [5], 101%; in [6] it was 74%. Besides, the growth in experiment [7] is -33% (active); in experiment [8] it was 92.6%; in [9] it was 69.1%; in experiment [10], 60.5%.
Regarding `Cc1cc2nc3c4cc([N+](=O)[O-])ccc4n(CCN(C)C)c3nc2cc1C`, the growth in [1] is -26.8% (active); in experiment [2] it was -25.3% (active); in [3], -15.1% (active); in experiment [4], 5.3% (active); in [5] it was 1.25% (active); in experiment [6], -10.7% (active). For the same compound, the growth was -17% (active) in [7], -45.8% (active) in experiment [8], 5.9% (active) in experiment [9] and -42.3% (active) in [10].
Turning to `COc1cc(-c2csc(NC(=O)c3cc(F)cc(C(F)(F)F)c3)n2)cc(OC)c1OC`, the growth in [1] was 49.8%; in experiment [2], 27.7%; in experiment [3], 68%; in experiment [4], 39.3%; in experiment [5], 19.5%; in [6], 51.2%. Also, the growth in experiment [7] is -10.8% (active); in [8] it was 64.4%; in [9], 29.4%; in [10] it was 25.5%.
As for `CCOC(=O)C1=C(C)NC(SCc2cc(=O)oc3ccc(F)cc23)=N[C@@H]1c1cccc2ccccc12`, the growth is 94.3% in [1]; 103% in experiment [2]; 102% in experiment [3]; 90.8% in experiment [4]; 105% in experiment [5]; 86.7% in experiment [6]. The growth in [7] is 84.8%; in [8] it was 98.9%; in [9] it was 93.4%; in experiment [10], 108%.
As to `ClC1=C(Br)C(Br)(Br)C(=C(Br)Br)C1(Br)Br`, the growth was 104% in experiment [1]; 93.6% in experiment [2]; 99% in [3]; 121% in experiment [4]; 94.7% in [5]; 94% in [6]. The growth in experiment [7] is -25% (active); in experiment [8], 94.6%; in experiment [9], 109%; in experiment [10], 57.3%.
Take `CC(=O)CCC(=O)OCc1cc(=O)c(O)co1`: the growth in experiment [1] was 92.8%; in experiment [2] it was 109%; in experiment [3], 98.2%; in [4], 105%; in [5] it was 112%; in experiment [6] it was 105%. The growth was 96% in experiment [7], 101% in [8], 99.8% in experiment [9] and 125% in [10].
In the case of `CC/C(=C\c1ccc(OC)cc1)C(=O)c1ccc(OC)cc1`, the growth was 86.4% in experiment [1]; 93.7% in experiment [2]; 92.5% in [3]; 86.8% in experiment [4]; 102% in [5]; 85.2% in experiment [6]. The growth in experiment [7] was 74.3%; in experiment [8], 123%; in experiment [9] it was 97.3%; in experiment [10], 121%.
Turning to `O=C(CSc1nc2sc3c(c2c(=O)n1-c1ccc(Cl)cc1)CCCC3)Nc1nc(-c2cccc(Br)c2)cs1`, the growth in [1] was 56.9%; in experiment [2] it was 64%; in [3], 87.8%; in experiment [4], 90.7%; in [5], 94.7%; in [6] it was 107%. The growth in experiment [7] was 69.8%; in experiment [8], 70.4%; in [9], 91.5%; in experiment [10], 85.1%.
With `Cc1cc(C)c(S(=O)(=O)Oc2ccccc2[N+](=O)[O-])c(C)c1`, the growth in experiment [1] is 32.9%; in experiment [2], 60%; in experiment [3], 52.6%; in experiment [4], 39.8%; in experiment [5], 8.64% (active); in experiment [6], 38.1%. The growth in experiment [7] was -12.5% (active); in experiment [8] it was 31.2%; in experiment [9] it was 33%; in experiment [10] it was 22.9%.
For the compound `COC(=O)C1=C(C(=O)ON)C2C=CC1(C(Cc1ccccc1)Nc1ccccc1)O2` (stereo not given), the growth in experiment [1] is 89.4%; in experiment [2], 107%; in experiment [3], 93.3%; in [4], 105%; in [5], 103%; in experiment [6], 46.5%. For the same compound, the growth in [7] is -77.4% (active); in experiment [8], 96.1%; in [9] it was 93%; in [10] it was -72% (active).
With `Cc1cccc(C)c1N=c1oc2ccc(Cl)cc2nc1-c1ccccc1O`, the growth in experiment [1] is 78.6%; in [2], 88.1%; in experiment [3], 88.6%; in experiment [4], 112%; in [5], 97.2%; in experiment [6] it was 55.9%. Also, the growth in [7] is 82.9%; in experiment [8], 96.7%; in experiment [9] it was 90%; in [10], 89.7%.
Take `Cc1ccc(NC(C(=O)c2ccccc2)c2ccccc2)cc1` (stereo not given): the growth in experiment [1] is 59.5%; in [2], 75.3%; in [3] it was 97.3%; in experiment [4] it was 80.2%; in experiment [5] it was 46.9%; in experiment [6] it was 39.8%. Also, the growth in [7] is 34.4%; in experiment [8] it was 58%; in experiment [9] it was 75.5%; in [10], 41.9%.
For the compound `Cn1ccnc1C(=O)/C=C/c1ccc(CC(=O)Nc2ccc(F)cc2)cc1`, the growth is 27.8% in experiment [1]; 82.5% in [2]; 42.8% in experiment [3]; 18.4% in experiment [4]; 3.59% (active) in experiment [5]; 71% in [6]. For the same compound, the growth in [7] was 16.9%; in [8], 38.2%; in [9], 30.4%; in experiment [10], 41.6%.
Turning to `Cc1ncc(C(=O)Nc2ccc(CN3CCN(C)CC3)c(C(F)(F)F)c2)cc1C#Cc1cnc(N)cc1C#N`, the growth in experiment [1] is 30.6%; in experiment [2], -71% (active); in [3], 28%; in [4], 42.3%; in [5], -77.6% (active); in [6], 17.3%. For the same compound, the growth was -46.2% (active) in [7], -89.5% (active) in experiment [8], -65.5% (active) in [9] and 21.5% in experiment [10].
With `COc1ccc(/C=C/c2nc(Nc3ccc(S(=O)(=O)NC(C)=O)cc3)c3ccccc3n2)cc1`, the growth is 85.9% in experiment [1]; 84% in experiment [2]; 38.6% in experiment [3]; 81.2% in [4]; 64.7% in [5]; 67.8% in experiment [6]. For the same compound, the growth is 76.3% in [7], 42% in experiment [8], 83.6% in [9] and 49.7% in experiment [10].
Regarding `OCc1cnccc1NCCCOc1ccccc1`, the growth was 97.7% in [1]; 92.9% in experiment [2]; 100% in experiment [3]; 99.9% in [4]; 106% in experiment [5]; 90.5% in experiment [6]. In addition, the growth in [7] is 100%; in [8], 93.2%; in experiment [9], 101%; in experiment [10] it was 123%.
Consider `O=c1[nH]nc(-c2ccccc2)c2sc3ncc(-c4ccc(Br)cc4)n3c12`, for which the growth in experiment [1] was 61.6%; in experiment [2] it was 43.8%; in experiment [3], 72.3%; in experiment [4] it was 48.8%; in experiment [5] it was 33.8%; in experiment [6], 65.3%. Also, the growth was -1.56% (active) in [7], 82.9% in experiment [8], 53% in experiment [9] and 37.2% in [10].
Turning to `O=[N+]([O-])c1ccc(N=Nc2cc(S(=O)(=O)O)c3cccc(S(=O)(=O)O)c3c2O)cc1`, the growth in experiment [1] is 103%; in [2], 105%; in experiment [3], 80.7%; in experiment [4], 107%; in experiment [5] it was 116%; in [6], 87.8%. The growth in [7] was 110%; in [8], 114%; in experiment [9], 114%; in experiment [10] it was 127%.
With `C=CCn1c(-c2ccc(-c3nc4ccc(C)cc4[nH]3)cc2)n[nH]c1=S`, the growth in experiment [1] was 94.6%; in experiment [2] it was 94.1%; in experiment [3] it was 102%; in experiment [4], 97.7%; in experiment [5], 105%; in experiment [6], 117%. The growth in experiment [7] is 90.7%; in experiment [8] it was 99.2%; in experiment [9], 107%; in [10] it was 120%.
`Nc1c(C(=O)Nc2cccc3cnccc23)sc2nc3c(cc12)CN(Cc1ccccc1)CC3`: the growth in [1] is 99.9%; in experiment [2], 92.5%; in [3], 96.9%; in [4] it was 98.7%; in experiment [5], 109%; in experiment [6], 96.4%. The growth is 97.2% in experiment [7], 107% in experiment [8], 109% in [9] and 112% in [10].
As for `CCN(CC)c1ccc(C(=O)c2ccccc2)cc1`, the growth in [1] was 96.4%; in [2], 87.9%; in experiment [3] it was 97.9%; in experiment [4], 91.2%; in experiment [5] it was 104%; in [6], 89.6%. Further, the growth was 87.2% in [7], 89.4% in experiment [8], 103% in [9] and 111% in [10].
Regarding `C=C1C(=O)O[C@H]2[C@H]1CC/C(CNC(=O)/C=C/c1ccccc1)=C\CC[C@@]1(C)O[C@@H]21`, the growth in experiment [1] was 54.5%; in experiment [2], 64.8%; in [3] it was 71.9%; in experiment [4] it was 80.3%; in [5], 39.7%; in experiment [6], -40.9% (active). Also, the growth is -86.8% (active) in [7], 46.8% in experiment [8], -64.4% (active) in [9] and -64.7% (active) in [10].
For `C=CC(=O)N[C@@H](/C=C/C(=O)OCC)Cc1ccc(-c2cc(Cl)cc(Cl)c2)cc1`, the growth was 15.6% in experiment [1]; 10.8% in experiment [2]; 58.9% in [3]; 36% in experiment [4]; 9.25% (active) in experiment [5]; 14.8% in experiment [6]. Also, the growth was 3.13% (active) in [7], 11.6% in [8], 11.8% in experiment [9] and 6.63% (active) in experiment [10].
